Where “and” joins values, the source holds several entries; their conditions need not be identical. Equal values may be shown once. Hit rate of the full screen: of about 6,400 compounds, about 610 (9.5%) were called active. The sample holds actives, similar compounds and a random draw of the others, so the mix is not that of the screen. Rule as the data show it: active = activity change below about -70%; inconclusive = no clear call, values can overlap the other calls; inactive = above that. More than one record can exist for a structure, and the calls need not agree.

The assay is described as follows: Toxoplasma gondii ME49Luc growth in HeLa cells, luciferase, no IFN-y, primary screen (AID 1259421). Particulars: T. gondii ME49Luc in HeLa, 72 h, stronger effect = lower value, concentration not given here.
For `Cc1cc2ncc(-c3ccccc3)nc2cc1C`, the activity change, negative = inhibition is 459% (inactive). On to `Cc1c(I)c(=O)n(-c2ccccc2)n1C`, for which the activity change, negative = inhibition is 9.68% (inactive). For the molecule `OC1CCC(Nc2ncc3nc(Nc4c(F)cc(F)cc4F)n([C@H]4CCOC4)c3n2)CC1` (some centres not stated), the activity change, negative = inhibition is -77.1% (active). `CC(C)Nc1nc2cc(Cl)c(Cl)cc2n1[C@H]1O[C@@H](CO)[C@H](O)[C@@H]1O`: the activity change, negative = inhibition is -13.6% (inactive). `CN1CCN(c2ccc3nc(-c4c(N)c5c(F)cccc5[nH]c4=O)[nH]c3c2)CC1`: the activity change, negative = inhibition was -36.1% (inactive) and -79.7% (active). As for `CCOc1ccc2nc(SCCN3CCOCC3)[nH]c2c1`, the activity change, negative = inhibition is 17.7% (inactive). On to `CC1(C)CC[C@]2(C(=O)O)CC[C@]3(C)C(=CC[C@@H]4[C@@]5(C)CC[C@H](O)C(C)(C)[C@@H]5CC[C@]43C)[C@@H]2C1`, for which the activity change, negative = inhibition is -38.2% (inactive) and 16.6% (inactive). The figure for `CO[C@H]1CC(O[C@@H]2/C(C)=C/C[C@@H]3C[C@@H](C[C@]4(CC[C@H](C)[C@@H](C5CCCCC5)O4)O3)OC(=O)[C@@H]3C=C(C)/C(=N/O)[C@H]4OC/C(=C\C=C\[C@@H]2C)[C@]43O)O[C@@H](C)C1O` (some centres not stated) is -64.5% (inactive) and -40.6% (inactive); for `CC(C)C1CCC(C(=O)N[C@H](Cc2ccccc2)C(=O)O)CC1` (some centres not stated) it is 20.3% (inactive). For `CC(=O)N[C@@H](CSC/C=C(\C)CC/C=C(\C)CCC=C(C)C)C(=O)O`, the activity change, negative = inhibition was 7.49% (inactive). Regarding `Cn1cc(C2=C(c3ccc(Cl)cc3Cl)C(=O)NC2=O)c2ccccc21`, the activity change, negative = inhibition was -12.4% (inactive) and -8.86% (inactive). Consider `CC(C)OC(=O)c1cc2c(OCC(O)CNC(C)(C)C)cccc2[nH]1` (configuration not stated), for which the activity change, negative = inhibition is 5.25% (inactive) and 2.42% (inactive).

As to `Clc1cccc2c1CN(C1=NCCN1)C2`, the activity change, negative = inhibition is 4.53% (inactive) and 6.96% (inactive). The figure for `CCC1(c2ncc[nH]2)Cc2ccccc2O1` (configuration not stated) is 15% (inactive) and -0.683% (inactive).

As for `Oc1ccc(-c2nc(-c3ccc(F)cc3)c(-c3ccncc3)[nH]2)cc1`, the activity change, negative = inhibition is -91.7% (active) and -92.7% (active). With `CN(C)C1CCN(C(=O)c2ccc(NC(=O)Nc3ccc(-c4nc(N5CCOCC5)nc(N5CCOCC5)n4)cc3)cc2)CC1`, the activity change, negative = inhibition was -1.91% (inactive). On to `CC(C)Oc1ccc2c(=O)cc(-c3ccccc3)oc2c1`, for which the activity change, negative = inhibition was 458% (inactive). As for `O=C(Nc1ccccc1)c1ccccc1O`, the activity change, negative = inhibition was 110% (inactive) and 0.394% (inactive). Turning to `C/C=N/N(C)C=O`, the activity change, negative = inhibition is 3.01% (inactive). `CC(=O)OC1CCC2C3CCc4cc(O)ccc4C3CCC12C` (configuration not stated): the activity change, negative = inhibition is 1.9% (inactive). As for `CCC(CC)(NC(=O)C(C)C)C(=O)N[C@@H](CCCN=C(N)N)C(=O)NC1(C(=O)NC(c2ccc(F)cc2)c2ccc(F)cc2)CCCC1`, the activity change, negative = inhibition is 12.8% (inactive).

Consider `COC(=O)Nc1nc2ccc(S(=O)c3ccccc3)cc2[nH]1` (configuration not stated), for which the activity change, negative = inhibition was 1.33% (inactive) and 7.44% (inactive) and -54.7% (inactive).

On to `CC(C)(C)c1[nH]cnc1/C=c1\[nH]c(=O)/c(=C/c2ccccc2)[nH]c1=O`, for which the activity change, negative = inhibition was -85.5% (active). As to `O=C(O)CCCNC(=O)c1cccnc1`, the activity change, negative = inhibition is 23.7% (inactive). For the molecule `CCOCCn1c(N2CCCN(C)CC2)nc2ccccc21`, the activity change, negative = inhibition was 16.4% (inactive). Regarding `CC(Cc1ccc(O)c(O)c1)C(C)Cc1ccc(O)c(O)c1` (configuration not stated), the activity change, negative = inhibition was 5.71% (inactive). For the molecule `COc1ccc2c(c1)c(C1=C(c3c[nH]c4ccccc34)C(=O)NC1=O)cn2CCCN(C)C`, the activity change, negative = inhibition was -36.9% (inactive).

The record behind these values is PubChem BioAssay AID1259421 (Broad Institute, 2018).
